Assay outcomes: PubChem, several laboratories
HSP90 refold inh: HSP90 refolding inhibition in rabbit reticulocyte lysate; luciferase refolding luminescence, 3 h; 290,000 tested, 0.91% active; inhibition, % at 5.6 µM;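 active = inhibition above the screen-wide mean plus 3 SD, computed separately per campaign, cut at about 16% in these data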;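 note: inhibitors lower the luminescence because luciferase stays unfolded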
SENP8 block-1: inhibitors of human SENP8 protease. Q96LD8. recombinant SENP8, Nedd8 substrate fluorescence. inhibition, % at 20 µM. 360,000 tested, 0.64% active; in the data active = inhibition mostly above about 40%, no sharp cut-off; inactive = mostly below about 27%
SENP8 block-2: SENP8 protease inhibition | purified SENP8, Z-RLRGG-aminoluciferin cleavage, luminescence | 330,000 tested, 1.2% active | inhibition, % at 10 µM | Q96LD8; in the data active = inhibition above about 50%
SENP6 inh: SENP6 protease inhibition; Recombinant SENP6 catalytic domain, aminoluciferin luminescence; AID 2599; Q9GZR1; inhibition, % at 10 µM; 330,000 tested, 1.8% active;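 active = inhibition above about 50% at the single tested dose, limit read from the data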
Target sequence (Q9GZR1 628-1112 limits assumed): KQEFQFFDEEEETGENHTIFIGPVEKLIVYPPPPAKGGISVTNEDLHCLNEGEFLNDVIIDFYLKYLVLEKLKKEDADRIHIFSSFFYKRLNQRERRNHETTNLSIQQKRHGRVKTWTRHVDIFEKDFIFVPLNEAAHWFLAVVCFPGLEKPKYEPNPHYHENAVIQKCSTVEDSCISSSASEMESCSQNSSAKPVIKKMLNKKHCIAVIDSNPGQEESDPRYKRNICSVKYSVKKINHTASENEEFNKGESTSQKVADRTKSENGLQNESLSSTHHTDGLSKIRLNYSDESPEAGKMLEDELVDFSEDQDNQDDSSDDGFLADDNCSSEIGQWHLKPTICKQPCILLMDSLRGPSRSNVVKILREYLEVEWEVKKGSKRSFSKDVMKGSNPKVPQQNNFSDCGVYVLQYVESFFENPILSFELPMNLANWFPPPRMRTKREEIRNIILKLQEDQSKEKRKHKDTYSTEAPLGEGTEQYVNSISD
SENP7 inh: blocks the human protease SENP7; recombinant SENP7, Z-RLRGG-aminoluciferin luminescence, 40 min; inhibition, % at 5 µM; 330,000 tested, 1.5% active; AID 434973;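 active = inhibition above about 50% at the single test dose, limit read from the data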
Numbers stand for hits; - = inactive; . = no result given. Only some compounds are listed: those with a hit (about 2.7% of all), similar ones and a draw of the others.

SMILES	HSP90 refold inh	SENP8 block-1	SENP8 block-2	SENP6 inh	SENP7 inh
COc1ccc([C@@H]2C[C@H]3CN(c4ccccc4)C(=O)[C@]34CCCN24)c(OC)c1OC	-	-	-	-	-
COc1ccc(CC(=O)Nc2ccc(C(C)=O)cc2)cc1	-	-	-	-	-
Cc1ccccc1NC(=O)C(=O)Nc1ccccc1C	-	-	-	-	80
COc1cc(C2NC(=S)NC3=C2CCc2ccccc23)cc(OC)c1OC (stereo not drawn)	-	-	-	-	-
C=CCN1C(=O)/C(=C/c2ccc(OC(C)=O)c(OCC)c2[N+](=O)[O-])SC1=S	-	65	.	.	.
CN(C)c1ccc2nc3ccc(=[N+](C)C)cc-3sc2c1	-	66	-	-	-
O=C(Cn1nc2ccccc2n1)N/N=C/c1cc(Cl)cc([N+](=O)[O-])c1O	-	-	.	.	.
CN(C)c1ccc(/C=N/N2CCN(c3ccccn3)CC2)cc1	-	-	62.0	74.5	77.7
COc1ccc(O)c(C(=O)c2cnn(-c3ccccc3)c2)c1	-	-	-	-	-
O=C(N/N=C/c1c[nH]c2ccccc12)c1sc2ccccc2c1Cl	-	-	52	65	-
COc1ccc(C(=O)/C(=C/c2cccs2)c2nc3ccccc3o2)cc1	16.6	-	-	-	-
c1ccc(CNCc2ccco2)cc1	-	-	-	-	-
Cc1nc(NCc2ccco2)c2c(C)c(C)sc2n1	-	-	-	-	-
CCCCCOC(=O)c1c(N)n(CCOC)c2nc3ccccc3nc12	-	-	63	-	64
COCCCNC(=O)c1ccc2c3c(onc13)-c1ccccc1C2=O	-	106	-	54	-
COc1ccccc1NC(=O)C(C)N1C(=O)C2CCCCC2C1=O (stereo not drawn)	.	-	-	-	-
Nc1[nH]n2c(=O)c3c(nc2c1N=Nc1ccccc1)CCCC3	-	52.9	-	-	-
O=C1c2ccccc2C(=O)c2c1oc(C(F)(F)F)c2C(=O)c1ccccc1	-	72.8	59.2	77.3	-
O=c1[nH]c(-c2ccco2)nc2sc3c(c12)CCCC3	-	-	-	50.6	-
COc1cc([N+](=O)[O-])cc(/C=N/NC(=O)C(O)(c2ccccc2)c2ccccc2)c1O	-	50	-	-	-
Cc1ccccc1S(=O)(=O)N(C)C[C@@H]1OCc2cnnn2CCCC(=O)N([C@@H](C)CO)C[C@@H]1C	.	-	.	.	.
Cc1ccc(C(=O)Nc2ccc(-c3csc(C)n3)cc2)cc1	-	-	-	-	-
COCC(=O)Nc1cc(C(=O)NCCc2ccccc2)ccc1Cl	-	-	-	-	-
CCN(CCCNc1cc2c(c(N)c1S(=O)(=O)O)C(=O)c1ccccc1C2=O)c1ccccc1	.	57	.	.	.
CC(=O)[C@H]1[C@H](c2cccc(Cl)c2)C(C#N)(C#N)[C@@H]2c3ccccc3C=CN21	-	.	-	66.9	-
SMILES	HSP90 refold inh	SENP8 block-1	SENP8 block-2	SENP6 inh	SENP7 inh
COc1ccc2c(c1)O/C(=C\c1sccc1C)C2=O	-	-	-	79.5	70.9
COc1ccc(N=Nc2cnc(C)nc2-c2ccccc2)cc1	-	45.4	-	-	-
COC(=O)c1oc2ccccc2c1N	-	-	-	-	-
Cc1cccc(NC(=S)NNC(=O)c2ccccc2Br)c1	-	-	-	68	-
Clc1ccc(/C=N/NC(=Nc2ccccc2)c2ccccn2)c(Cl)c1	-	-	-	-	-
COc1ccc(-c2coc3cc(OC)cc(O)c3c2=O)cc1	-	-	-	-	63
O=C(Nc1cccc(F)c1)Nc1ccc(Cl)cn1	-	-	-	-	-
COc1ccc(N2CCN(C(=O)c3ccc(C)c(Cl)c3)CC2)cc1	-	40.1	-	-	-
O=C(O)c1ccc(-c2nc3ccccc3[nH]2)cc1	-	-	62.5	75.1	73.0
C=CCNc1nc(-c2c(C)nc3sccn23)cs1	-	-	-	-	-
CCn1c2c(c3cc(C(=O)O)ccc31)CCCC2=O	-	-	-	-	-
Cc1ccc(S(=O)(=O)C(C#N)c2nc3ccccc3nc2N2CCCC2)cc1 (stereo not drawn)	-	-	77	73	-
O=C(Nc1ccc(O)c(C(=O)O)c1)Oc1ccccc1	-	-	59.9	76.2	56.2
Oc1ccccc1N=Cc1ccc[nH]1	-	40.6	-	-	-
COc1ccc(C2C(=O)N(C3CCCCC3)CC(=O)N2Cc2ccc3c(c2)OCO3)cc1 (stereo not drawn)	-	-	-	100.1	-
O=C(Nc1c(Cl)cccc1Cl)c1cc(-c2ccco2)on1	-	-	-	-	-
COc1ccc(-c2ccc(SCC(=O)NC3CCCCC3)nn2)cc1	-	-	-	-	-
CCCCC(=O)N(C)c1c(CC)nc2c(OCc3ccc(C#N)cc3)cccn12	.	-	.	.	.
Cc1ccc(S(=O)(=O)n2nccc2-c2c(-c3ccccc3)noc2C)cc1	-	-	-	-	-
O=C(N/N=C/c1cccnc1)c1ccc(Cl)c(Cl)c1	.	-	-	-	-
COc1ccc(CNc2nccn3ccnc23)cc1	.	-	.	.	.
O=C1C(SCCO)=C(SCCO)C(=O)c2ccccc21	.	-	88.8	89.2	56.4
O=C(NC1CCCCC1)C(c1ccccc1F)N(C(=O)c1csnn1)C1CCCC1 (stereo not drawn)	-	-	-	-	-
CC(=O)Oc1ccc2nc(/C=C/c3ccc(C=O)cc3)oc(=O)c2c1	-	-	-	-	-
COCCn1c(N)c(C(=O)NCC2CCCO2)c2nc3ccccc3nc21 (stereo not drawn)	-	-	86	84	63
SMILES	HSP90 refold inh	SENP8 block-1	SENP8 block-2	SENP6 inh	SENP7 inh
COc1ccc(CNC(=O)N2CCc3ccccc3C2)cc1Cl	16	-	-	-	-
COc1ccc2c(C)cc(=O)oc2c1	.	-	.	.	.
COc1cccc(/C=N/NC(=O)c2cnn(-c3ccccc3)c2N)c1	-	-	71.4	83.4	80.9
Nc1ccc(C#Cc2ccccc2)cc1	-	-	-	-	-
O=[N+]([O-])c1ccc(/C=N/NC2=NS(=O)(=O)c3ccccc32)cc1	-	-	-	-	-
CC1CCN(c2cc(N3CCC(C)CC3)c([N+](=O)[O-])cc2/C=C(\C#N)c2nn(-c3ccccc3)c(N)c2C#N)CC1	-	60	-	-	-
C=CCn1c(O)c(N=Nc2ccccc2[N+](=O)[O-])c2ccccc21	.	46	.	.	.
CCCN(C(=O)CCc1ccc(OC)cc1)c1c(N)n(Cc2ccccc2)c(=O)[nH]c1=O	.	-	-	-	-
O=C(c1cccn2c(=O)c3cc4ccccc4cc3nc12)N1CCN(c2ccccc2)CC1	-	.	-	-	70
O=[N+]([O-])c1cc(Cl)cc(/C=N/n2cnnc2)c1O	-	47	-	-	-
Cc1[nH]n(C(N)=S)c(=O)c1N=Nc1ccc2ccccc2c1	-	-	.	.	.
FC(F)(F)c1ccc2c(c1)C1C=CCC1C(c1ccncc1)N2 (stereo not drawn)	-	44	.	.	.
